From the supplement of paper PMC7695840

Columns and labels:
[1] = tested on: Staphylococcus aureus MW2 delta-mecA (mecA-); assay: normalized GFP fluorescence (growth of mecA- strain) (fraction of control range); higher = more growth of mecA- strain; details: compound concentration: 150 uM; cefoxitin: subinhibitory; fluorescent label: GFP
Procedure, shortened: (§1)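 Pre-induced S. aureus MW2 mecA+ (DsRed) and ΔmecA (GFP) cells were mixed 1:1 in LB with a daily-set subinhibitory cefoxitin dose. They were dispensed at 5 µL/well onto 150 μM compound (1.5% DMSO) in 1536-well plates, single replicate. Growth was 20 h at 37 °C, 90% humidity, unshaken, and DsRed (540/590) and GFP (485/520) were then read. Each channel was scaled per plate between the medians of the single-strain controls. Plates with high No Treatment ratios and rows with DsRed/GFP >10 were excluded.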

[2] = tested on: Staphylococcus aureus MW2 (mecA+); assay: normalized DsRed fluorescence (growth of mecA+ strain) (fraction of control range); higher = more growth of mecA+ strain; details: compound concentration: 150 uM; cefoxitin: subinhibitory; fluorescent label: DsRed
Procedure, shortened: as §1

SMILES | normalized GFP fluorescence [1] | normalized DsRed fluorescence [2]
CC(=O)OCC(=O)[C@@]12OC3(CCCC3)O[C@@H]1C[C@H]1[C@@H]3CCC4=CC(=O)C=C[C@]4(C)[C@@]3(F)[C@@H](O)C[C@@]12C | 0.197 | 0.883
CC(C)(C)NCC(O)c1cc(O)cc(O)c1 (configuration not stated) | 0.587 | 0.611
CC1(C)NC(=O)N(c2ccc([N+](=O)[O-])c(C(F)(F)F)c2)C1=O | 0.333 | 0.86
NS(=O)(=O)c1cc2c(cc1Cl)NC(C(Cl)Cl)NS2(=O)=O (configuration not stated) | 0.381 | 0.814
CC(=O)Oc1cccc(O)c1 | 0.353 | 0.584
CCC(=O)O[C@H](CC(=O)O)C[N+](C)(C)C | 0.307 | 1.23
C=CC(=O)N1CCC[C@@H](n2nc(-c3ccc(Oc4ccccc4)cc3)c3c(N)ncnc32)C1 | 0.0101 | 1.1
CN1CCN(c2c(F)cc3c(=O)c(C(=O)O)cn(CCF)c3c2F)CC1 [Fleroxacin (Quinodis)] | 0.0169 | 0.075
CCN1CC(CCN2CCOCC2)C(c2ccccc2)(c2ccccc2)C1=O (configuration not stated) | 0.294 | 0.634
N=C(N)N | 0.207 | 0.654
O=C(CCCN1CCC(O)(c2ccc(Cl)cc2)CC1)c1ccc(F)cc1 | 0.45 | 1.19
C[C@H](N)[C@H](O)c1cccc(O)c1 | 0.482 | 0.581
NC[C@@H]1O[C@@H](O[C@H]2[C@H](O)[C@@H](O[C@H]3O[C@H](CO)[C@@H](O)[C@H](N)[C@H]3O)[C@H](N)C[C@@H]2N)[C@@H](O)[C@H](O)[C@H]1O | 0.472 | 0.795
C[C@]12C=CC(=O)C=C1CC[C@@H]1[C@@H]2[C@@H](O)C[C@@]2(C)[C@H]1CC[C@]2(O)C(=O)COC(=O)CCC(=O)O | 0.461 | 1.04
Cc1ccc(=O)n(-c2ccccc2)c1 [Pirfenidone] | 0.368 | 0.778
CN(C)CCOc1ccc(/C(=C(/CCCl)c2ccccc2)c2ccccc2)cc1 | 0.000588 | 0.0394
C[N+](C)(C)CCOP(=O)(O)OP(=O)([O-])OC[C@H]1O[C@@H](n2ccc(N)nc2=O)[C@H](O)[C@@H]1O | 0.342 | 0.78
OC[C@H]1O[C@@H](O[C@@H]2[C@@H](CO)O[C@](O)(CO)[C@H]2O)[C@H](O)[C@@H](O)[C@H]1O | 0.29 | 0.712

SMILES | normalized GFP fluorescence [1] | normalized DsRed fluorescence [2]
CS(=O)(=O)c1ccc(C2=C(c3ccccc3)C(=O)OC2)cc1 | 0.195 | 0.89
CS(=O)(=O)OCCCCOS(C)(=O)=O | 0.346 | 0.573
OC(CCN1CCCCC1)(c1ccccc1)C1CCCCC1 (configuration not stated) | 0.277 | 0.789
CCN[C@H]1CN(CCCOC)S(=O)(=O)c2sc(S(N)(=O)=O)cc21 | 0.268 | 0.875
C[C@H](Cc1cc2c(c(C(N)=O)c1)N(CCCO)CC2)NCCOc1ccccc1OCC(F)(F)F [Silodosin (Rapaflo)] | 0.269 | 1.1
CC(C)NCC(O)COc1ccc(COCCOC(C)C)cc1 (configuration not stated) | 0.499 | 0.658
CCC(CC)[C@H](NC(C)=O)[C@@H]1[C@H](O)[C@@H](C(=O)O)C[C@H]1NC(=N)N [Peramivir Trihydrate] | 0.634 | 0.659
COC(=O)[C@H]1[C@H]2C[C@@H]3c4[nH]c5cc(OC)ccc5c4CCN3C[C@H]2C[C@@H](OC(=O)c2cc(OC)c(OC)c(OC)c2)[C@@H]1OC | 0.0258 | 1.04
CCOC(=O)[C@H](CCc1ccccc1)N[C@@H](C)C(=O)N1[C@H](C(=O)O)C[C@H]2CCCC[C@@H]21 | 0.598 | 0.51
CN(C)CCc1c[nH]c2ccc(Cn3cncn3)cc12 | 0.425 | 0.751
NC(=O)N/N=C/c1ccc([N+](=O)[O-])o1 [Nitrofurazone (Nitrofural)] | 0.0137 | 0.0574
CC(C)(C)C(=O)OCOP(=O)(COCCn1cnc2c(N)ncnc21)OCOC(=O)C(C)(C)C [Adefovir Dipivoxil (Preveon, Hepsera)] | 0.38 | 0.712
CCCCCNC(=N)N/N=C/c1c[nH]c2ccc(OC)cc12 | 0.0155 | 0.587
Nc1ccc(S(=O)(=O)Nc2nccs2)cc1 | 0.273 | 1.4
CC(C)(Oc1ccc(CCNC(=O)c2ccc(Cl)cc2)cc1)C(=O)O | 0.407 | 0.804
C[C@]12CC[C@@H]3c4ccc(O)cc4CC[C@H]3[C@@H]1CCC2=O [Estrone] | 0.136 | 1.11
CCCNCC(O)COc1ccccc1C(=O)CCc1ccccc1 (configuration not stated) | 0.19 | 1.05
O=C(O)CCNC(=O)c1ccc(/N=N/c2ccc(O)c(C(=O)O)c2)cc1 | 0.565 | 0.891
